In PubChem BioAssay AID2314 (National Center for Advancing Translational Sciences (NCATS), 2010):
“And” between values parts separate entries of the source, which are not always exact repeats. Identical values can stand only once. Out of some 300,000 compounds screened, about 37,000 (12%) were called active. This is one part of a sample in which actives are shown more often than they occur. Values without a mark were called inactive. No stated cut-off is given here; in the data, active means max response mostly above about 13% (no sharp cut-off); inactive means mostly below about 14%.

experiment: Cycloheximide Counterscreen for Small Molecule Inhibitors of Shiga Toxin; settings: cell reporter, cycloheximide protein synthesis inhibition counterscreen; stronger effect = higher value; further: read at 38.3 µM for the half of the compounds with a filed dose; 0% is about no effect

SMILES | max response
C=CCN1C(=O)NC(=O)/C(=C/c2ccc(OCC(=O)Nc3ccc(C)cc3)cc2)C1=O | 14.5% (active)
C=CCn1c(SCC(=O)Nc2nc3ccccc3s2)nnc1-c1ccccc1O | 6.55%
COc1ccc(S(=O)(=O)Nc2cccc3cccnc23)c(N)c1 | 23.5%
Brc1ccc(-c2noc(-c3ccccc3)n2)o1 | 60.7% (active)
C=CCNC(=O)c1csc(-c2ccccc2)n1 | 28.5% (active)
C=CCN(C(=O)c1cc(C)cc(C)c1)C1(C(=O)Nc2ccccc2)CCN(C(C)C)CC1 | 7.82%
Cc1nnc(SCC(=O)Nc2ccc(S(=O)(=O)Nc3ccc(Cl)nn3)cc2)s1 | -1.1%
NNC(=O)c1ccc(Cl)cc1Cl | 9.54%
O=C(c1cc2ccccc2o1)N1CCN(c2cccc(C(F)(F)F)c2)CC1 | -3.72%
COc1ccc(-c2cn3ccc(C)cc3n2)cc1 | -1.85%
CN(C)c1nc(NN)nc(Nc2ccc(F)cc2)n1 | -3.59%
N#Cc1ccc(/C=C2\CCn3c2nc2cc(C(=O)O)ccc2c3=O)cc1 | -2.31%
O=C1CCC(C(=O)N2CCCCO2)CN1Cc1cccc(C(F)(F)F)c1 (stereo unspecified) | 30% (active)
O=C(O)Cn1c(Cc2ccccc2)nc2ccccc21 | 1.69%
COC(=O)Cc1ccc(Oc2ncc(C(F)(F)F)cc2Cl)cc1 | 10.3%
CCOC(=O)CCCN1CC(O)=C(c2nc3ccccc3s2)C1=N | 6.59%
O=C(NCc1ccccc1)[C@H]1C[C@@H]1[C@H](NP(=O)(c1ccccc1)c1ccccc1)c1ccccc1 | 4.56%
O=C(COC(=O)c1n[nH]c2ccccc12)NCc1ccccc1 | 7.3%
CCn1cc(C(=O)Nc2cc(C)ccc2C)c(=O)c2ccc(C)nc21 | 7.8%
O=C(Nc1cccnc1Cl)c1cc(-c2ccccc2O)on1 | 17%
CC1CN(C(=O)CN2C(=O)NC(C)(c3ccccc3)C2=O)CC(C)O1 (stereo unspecified) | -0.354%
COc1cc(OC)c2c(-c3cccc(-c4cccc(N)c4)c3)cc(=O)oc2c1 | -2.04%
COc1cccc(Nc2nnc(SCC(=O)N3CC(=O)Nc4ccccc43)s2)c1 | -2.67%

SMILES | max response
CCC(=O)N1CCCc2ccccc21 | -1.65%
COc1ccc([N+](=O)[O-])cc1NC(=O)C(C)OC(=O)C1c2ccccc2Oc2ccccc21 (stereo unspecified) | -1.06%
COc1cccc(-c2nnc(SCCOc3ccc4c(C)cc(=O)oc4c3)o2)c1 | -1.4%
COc1ccc(S(=O)(=O)N2CCN(C)CC2)c(C)c1 | -3.62%
COc1ccccc1NC(=O)C1=C(C)Nc2nc3ccccc3n2C1c1cccs1 (stereo unspecified) | -6.14%
CC1(C)Cc2c(cnn2-c2cccc(F)c2)C(NC(=O)c2cc[n+]([O-])cc2)C1 (stereo unspecified) | -3.06%
CCN(CC)c1ccc(NC(=O)c2ccc(Cl)nc2)cc1 | 16.7% (active)
COc1ccc(C(=O)c2c(C)c(CCC#N)n3ccccc23)c(OC)c1 | -1.97%
CCn1nccc1C(=O)Nc1ccc(Cl)c(Cl)c1 | 35.7% (active)
Cc1ccccc1NC(=O)Cn1cc(C(=O)C2CC2)c2ccccc21 | -4.37%
CC(=O)N1CCN(CC(=O)Nc2ccc(SC(F)F)cc2)CC1 | -7.31%
Cc1ccc(OC(=O)c2cncc(Br)c2)c(C)c1 | -1.19%
c1ccc(CCc2nc(-c3ccncc3)no2)cc1 | 30.3% (active)
O=C(c1cc(-c2ccncc2)nc2ccccc12)N1CCC2(CC1)OCCO2 | 2.43%
COc1ccc(OCC(=O)Nc2nnc(-c3ccco3)s2)cc1 | -4.11%
Cc1nn(C(C)(C)C)c(OC(=O)CC(C)C)c1S(=O)(=O)c1ccccc1 | 9.13%
COC(=O)/C=C/C(=O)NCc1ccco1 | -1.68%
COc1ccccc1S(=O)(=O)c1c(C)cc(C)[nH]c1=O | -6.18%
CCCCc1nc(SCC(=O)Nc2nnc(C(C)C)s2)n[nH]1 | 26.4%
COc1ccc(OCC(=O)Nc2ccc(NC(=O)c3ccco3)c(C)c2)cc1 | 6.17%
CCn1c(SCC(=O)NNC(=O)c2ccc(OC)cc2)nnc1C(C)C | -1.89%
COc1ccc(NCCc2ccccn2)cc1 | 30.6% (active)
CC(=O)C1C(c2ccc(Cl)cc2)NC(=O)NC1(O)C(F)(F)F (stereo unspecified) | -2.92%

SMILES | max response
CNC(=S)NNC(=O)c1sccc1OCc1ccccc1 | -0.196%
CN1CN(C)c2ccc([N+](=O)[O-])c3cccc1c23 | -0.807%
CC(C)(C)c1cc[n+](-c2[nH]c(=O)sc2/C=N/N=C(\[O-])c2ccccc2)cc1 | 25.7% (active)
NC(=O)CCN1CCN(S(=O)(=O)/C=C/c2ccccc2)CC1 | -9.41%
CC(CC(=O)Nc1ccc(F)cc1F)S(=O)(=O)c1ccc2c(c1)NC(=O)CO2 (stereo unspecified) | 2.18%
CCc1ccc(OC(C)C(=O)Nc2ccc(S(=O)(=O)Nc3cc(C)on3)cc2)cc1 (stereo unspecified) | -1.86%
C/C(=N\N)c1c(-c2ccccc2)c2cc(Br)ccc2[nH]c1=O | 1%
COCCNC(=O)COc1ccc(N(C)S(=O)(=O)c2ccc3ccccc3c2)cc1 | -5.19%
O=C(O)CSc1nccc2ccccc12 | 2.48%
COc1ccc(CC(=O)Nc2c(C(N)=O)oc3ccccc23)cc1 | -1.28%
NC(=O)C1CCN(C(=O)c2ccc3c(=O)n(Cc4cccc(Br)c4)c(=S)[nH]c3c2)CC1 | -3.9%
COc1ccc(/C=C/c2nnc(NC(=O)C(C)C)s2)cc1 | 13.9% (active)
CC(NC(=S)Nc1ccc(OC(F)F)cc1)c1ccc(F)cc1 (stereo unspecified) | 1.93%
S=C(NCCc1ccccc1)N1CCCCC1 | 60.3% (active)
COCCCC1CCN(C(=O)C2CCC(=O)N(C3CCCCCC3)C2)CC1 (stereo unspecified) | -2.1%
CSc1ccc(C#N)cc1NC(=O)c1cccc(Cl)c1 | -1.93%
Cc1ccc(SCC(=O)Nc2ccc3c(c2)OCCO3)cc1 | 73.6% (active)
CN(C)[C@@H]1C(=O)C(C(N)=O)=C(O)[C@@]2(O)C(=O)C3=C(O)c4c(O)ccc(Cl)c4[C@@H](O)[C@H]3C[C@@H]12 | 3.73%
Cc1c(NC(=O)c2cc(-c3ccc(Br)cc3)on2)c(=O)n(-c2ccccc2)n1C | -1.9%
Cc1ccc(OCC(=O)Nc2ccc(-c3nnc(-c4ccco4)o3)cc2)cc1 | 28.8% (active)
Cc1ccc2[nH]c(=O)c(CN(C)S(=O)(=O)c3cccc4nonc34)cc2c1 | -10.5%
COc1ccc(OCc2cn3c(C)cc(C)nc3n2)cc1 | 17.1%
O=C(Nc1ccc([N+](=O)[O-])cc1)C1(c2ccccc2)CCOCC1 | -3.32%

SMILES | max response
Cc1cccc(N2CCN(C(=O)c3cccc(S(=O)(=O)N4CCc5ccccc5C4)c3)CC2C)c1 (stereo unspecified) | 1.1%
O=C(Nc1cccc(S(=O)(=O)Nc2ccc(Cl)cc2)c1)c1ccc2c(c1)OCCO2 | 12.5% (active)
COc1cccc(N(C(=O)CNC(=O)c2ccco2)C(C(=O)NC2CCCCC2)c2cccnc2)c1 (stereo unspecified) | -2.98%
CC(=O)N1c2ccc(S(=O)(=O)N3CCC(C(=O)NC4CCCCC4C)CC3)cc2CC1C (stereo unspecified) | 4.46%
O=C(CCCNS(=O)(=O)c1cccc2nsnc12)NCCN1CCN(c2ccccc2F)CC1 | -4.37%
Cc1ccc(C(=O)N/C(=C/c2ccco2)C(=O)NCCc2c[nH]c3ccccc23)cc1C | 15.8% (active)
COc1ccc(N(CC(=O)NC(C)(C)C)C(=O)c2ccco2)cc1 | 1.33%
COCCNC(=O)COc1ccccc1C | 0.731%
Cc1ccc(NC(=O)CN2CCC3(O)CCCCC3C2c2ccc3c(c2)OCO3)c(C)c1 (stereo unspecified) | -2.23%
O=C(Nc1ccccc1)N1CCN(C2c3ccccc3-c3ccccc32)CC1 | -0.816%
COC(=O)CSc1nc(C2CC2)nc2ccccc12 | -1.2%
CC(=O)c1cccc(S(=O)(=O)N2CCC(n3nnc4cc(F)ccc43)CC2)c1 | -0.975%
CCN(CC)CCC(c1cc(OC)c(OC)c(OC)c1)c1c(OC)cc(OC)c2c(-c3ccccc3)cc(=O)oc12 (stereo unspecified) | -8.53% and -14.6%
O=Cc1cn(-c2ccccc2)nc1-c1ccccn1 | 3.16%
COc1ccc(C2CC(c3cccs3)=NN2c2ccc(F)cc2)cc1OC (stereo unspecified) | 15.3%
O=C(NC1CC1)C(Cc1ccccc1)NS(=O)(=O)c1ccccc1F (stereo unspecified) | -2.2%
Cn1c(=O)c2c(ncn2CC(COCc2ccccc2Cl)OCc2ccccc2Cl)n(C)c1=O (stereo unspecified) | -1.13%
CC(=O)NC(CC(=O)Nc1nc(-c2ccccc2)c(C(C)=O)s1)c1ccccc1 (stereo unspecified) | -6.12%
O=C(Cn1nnc(-c2ccccc2)n1)NCc1ccccc1 | -2.67%
COC(=O)c1cc2occc2n1Cc1nc(-c2ccccc2C)oc1C | -1.91%
COc1ccc(C(=O)NCc2nnc(SCC(=O)NC3=NCCS3)n2C)cc1 | -2.2%
Cn1nccc1/C=N\NC(=O)c1ccc(Cl)cc1 | 14.7% (active)
